AMA1 RON2 block: qHTS for Inhibitors of AMA1-RON; Towards Development of Antimalarial Drug Lead: Primary Screen | Plasmodium falciparum AMA1 (3D7) - RON2 peptide interaction | AlphaScreen AMA1-biotinylated RON2 peptide binding | Potency, µM (doses to about 58.2 µM), hits mostly inhibitors | hit rate 0.2% among 360,000; further: nearly all actives have a fitted effect of over 45% in size
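AMA1 (3D7) with his tag at 25 nM final met compounds first, then biotinylated RON2 peptide at 25 nM; detection used donor plus acceptor beads, 10 µg/mL apiece, read by AlphaScreen after 30 min at room temperature.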
Pf growth 96h: Primary qHTS for delayed death inhibitors of the malarial parasite plastid, 96 hour incubation; Potency, µM (highest dose often 28.7 µM), most hits filed as inhibitors; P. falciparum luciferase reporter growth, 96 h; AID 504834, 2011; hit rate 6.9% among 320,000
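Parasite growth measured via integrated firefly luciferase reporter in P. falciparum. Infected erythrocytes at 2% hematocrit, 0.05% parasitemia final were treated 96 hours at 37 C under 5% CO2, and luminescence was read.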
Pf growth 48h: Primary qHTS for delayed death inhibitors of the malarial parasite plastid, 48 hour incubation; P. falciparum luciferase growth in erythrocytes, 48 h; Potency, µM (doses to about 28.7 µM), usual class: inhibitors; hit rate 5.9% among 310,000; AID 504832, 2011
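Parasite viability was followed by luminescence of a genomically integrated firefly luciferase. Cultures held 0.1% parasitemia at 2% hematocrit (final), incubated under 5% CO2 at 37 C.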
Sm TGR block: qHTS Assay for the Inhibitors of Schistosoma Mansoni Peroxiredoxins | Schistosoma mansoni thioredoxin glutathione reductase (TGR), Q962Y6 | purified TGR, DTNB reduction, TNB absorbance 405 nm | Potency, µM (doses to about 114 µM), actives largely listed as inhibitors | hit rate 3% among 360,000; further: nearly all actives have a fitted effect of over 60% in size
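Kinetic colorimetric format: TGR-catalysed, NADPH-driven DTNB reduction monitored via TNB absorbance. Enzyme dispensed at 20 nM; compound exposure 15 min at room temperature before reaction start.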
NS1 function inh: qHTS Assay for Inhibitors of Influenza NS1 Protein Function. Potency, µM (doses to about 46.1 µM). hit rate 0.4% among 270,000; calls by dose curve; further: actives are rising curves; nearly all actives have a fitted effect of over 50% in size
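A cell-based growth assay was used: compounds that relieve NS1-induced slow growth of budding yeast raise OD600. Assay medium was yeast nitrogen base with ammonium sulphate and -URA supplement, pH 6.0, with 2% galactose.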
A number is an active result; n = inactive; u = inconclusive; x = no result given; [ ] = another dose, or the depositor's remark. An excerpt weighted towards active compounds, which were near 11% of everything screened. Unless noted, the call rests on the fitted dose curve; in most records, active means well fitted curve in the direction sought with a large enough effect; inconclusive means small, poorly fitted or top-dose-only effect, or another doubt; inactive means no such curve, though single readings can be large; an effect the other way counts as inactive or inconclusive.

SMILES | AMA1 RON2 block | Pf growth 96h | Pf growth 48h | Sm TGR block | NS1 function inh
CCOc1ccc(OCC(=O)c2c(O)c3ccccc3oc2=O)cc1 | n | n | n | 17.8µM | n
CCCCN1CCCCC1(C)C(=O)NCc1cccc(OC)c1 (stereo not given) | n | x | x | x | x
NS(=O)(=O)c1ccc(CCNC(=O)CCCn2ncn3c(cc4occc43)c2=O)cc1 | n | u | n | n | n
O=C(c1ccc2c(c1)OCO2)C1CCCN(C2CCN(CCc3ccccc3)CC2)C1 (stereo not given) | n | n | 2.6µM | n | n
COc1cccc(-c2cc(C(=O)Nc3c(C)nn(Cc4ccccc4)c3C)no2)c1 | n | u | u | n | n
CCOCCn1c(CN2CCN(C(c3ccccc3)c3ccccc3)CC2)nc2c1c(=O)n(C)c(=O)n2C | n | n | 1.47µM | n | n
Cc1cccc(N(Cc2ccccc2)C(=O)c2ccc(C)c(S(=O)(=O)N3CCOCC3)c2)c1 | n | u | 7.4µM | n | x
Cn1nc(C(=O)OCC(=O)Nc2ccc(F)cc2Cl)c2ccccc2c1=O | n | x | x | x | x
COc1ccc(CNS(=O)(=O)c2ccccc2Br)cc1 | x | n | n | n | n
CCN(CC(=O)Nc1ccc(C(C)=O)cc1)CC(=O)Nc1ccccc1C(F)(F)F | n | n | n | 32µM | x
COc1ccc(CCN2C(=O)CC(NCCc3ccc(S(N)(=O)=O)cc3)C2=O)cc1OC (stereo not given) | n | n | x | 18µM | n
COc1ccccc1CNCc1cc(Br)ccc1OC | n | u | 11.7µM | n | x
COc1cc(-c2noc(-c3cccc(Cl)c3)n2)cc(OC)c1OC | n | 15µM | n | n | n
CNC(=O)c1c(NC(=O)c2ccc(S(=O)(=O)N3CC(C)OC(C)C3)cc2)sc2c1CCN(C(C)C)C2 (stereo not given) | n | n | u | n | n
Nc1nonc1-c1nc2ccccc2n1CC(=O)Nc1cccc(C(F)(F)F)c1 | x | x | x | n | x
CCOC(=O)Cc1csc(NC(=O)CSc2ncnc3c2cnn3-c2ccccc2Cl)n1 | n | x | 7.4µM | n | n
N#C/C(=C(/O)CCl)c1nc2ccccc2[nH]1 | n | 10.4µM | u | 25.1µM | x
Cc1ccc(S(=O)(=O)N(C)c2ccc3sc(C)nc3c2)cc1 | n | n | n | n | n
CCOC(=O)c1c(NC(=O)CC2SC(N)=NC2=O)sc2c1CCC(C)C2 (stereo not given) | n | n | u | n | n
COc1ccc(CN2C(=O)CN(S(C)(=O)=O)CC2(C)C(=O)Nc2ccc3c(c2)OCCO3)cc1OC (stereo not given) | n | x | x | x | x
C=C(C)c1cccc(C(C)(C)NC(=O)N2CCCC2)c1 | n | 13µM | n | n | n
CCc1ccccc1NC(=O)CSc1ncc2c(n1)-c1ccccc1N(C)S2(=O)=O | x | x | x | n | x
Cn1c(=O)c(C(=O)CSc2nnc(Nc3ccccc3)s2)c(N)n(Cc2ccccc2)c1=O | n | x | u | n | n
CCCCn1c(N)c(N(CCOC)C(=O)CC(NC(=O)c2ccccc2)c2ccccc2)c(=O)[nH]c1=O (stereo not given) | n | n | u | n | x
Cc1sc(NC(=O)c2ccco2)c(CN2CCN(Cc3ccccc3)CC2)c1C | n | u | 9.28µM | n | x
SMILES | AMA1 RON2 block | Pf growth 96h | Pf growth 48h | Sm TGR block | NS1 function inh
O=C(CN1CCN(c2ccccc2O)CC1)Nc1ccc(S(=O)(=O)N2CCCCCC2)cc1 | n | 10µM | u | n | x
Cc1cc(Cl)c(S(=O)(=O)Nc2cccc(O)c2)cc1OCC(N)=O | n[2.32 µM] | n | n | n | n
COc1ccccc1-n1c(-c2ccccc2)c[n+]2c1CCc1ccccc1-2 | n | u | u | n | n
CCOC(=O)c1c(-n2c(C)cc(C=C3C(=O)NC(=S)NC3=O)c2C)sc2c1CCCC2 | n | 12µM | 12µM | 11µM | n
COc1ccccc1OCCNC(=O)c1cccc(S(=O)(=O)N2CCN(Cc3ccccc3)CC2)c1 | n | n | u | n | x
CC(C(c1ccc2c(c1)OCO2)c1c(N)n(C)c(=O)n(C)c1=O)[N+](=O)[O-] (stereo not given) | n | x | x | x | x
CCOc1ccc(NC(=S)Nc2cccc3cnccc23)cc1 | n | n | n | n | n
CC(C)Oc1ccc(C(=O)Nc2ccc([N+](=O)[O-])cc2)cc1 | n | n | n[5.75 µM] | n | x
O=C(OCC(=O)N(CCc1ccccc1)Cc1ccccc1)c1cc(S(=O)(=O)N2CCOCC2)ccc1F | n | n | n | n | x
Cc1ccc2c(CSc3nc4nc(C)cc(C)n4n3)cc(=O)oc2c1 | n | u | u | n | n
